Screening results from PubChem BioAssay.
Compounds with a hit are over-represented: about 3.1% of the library has one in this group of screens.
Tau fluor counter – Counterscreen qHTS for Inhibitors of Tau Fibril Formation, Fluorescence Polarization; tau K18 P301L Alexa594 fluorescence, heparin fibrillization; Potency, µM (top dose mostly 57.7 µM); 0.93% of 280,000 active; AID 1463, 2008; note: nearly all actives have a fitted effect of over 55% in size
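Human K18 P301L tau (15 uM unlabeled plus 0.24 uM Alexa 594-labeled, final) in 100 mM sodium acetate pH 7 was mixed with compound and 20 uM heparin and incubated 6 hr at 37 C.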
TRb-SRC2 inh – qHTS for Inhibitors of the Interaction of Thyroid Hormone Receptor and Steroid Receptor Coregulator 2; 0.065% of 280,000 active; Potency, µM (top dose mostly 106 µM), actives largely listed as inhibitors; Thyroid hormone receptor beta (Homo sapiens), P10828; AID 1469, 2008; TRbeta-SRC2 peptide binding, fluorescence polarization; receptor liganded with 1 µM T3; note: nearly all actives have a fitted effect of over 50% in size
Target sequence (P10828 whole entry, looked up): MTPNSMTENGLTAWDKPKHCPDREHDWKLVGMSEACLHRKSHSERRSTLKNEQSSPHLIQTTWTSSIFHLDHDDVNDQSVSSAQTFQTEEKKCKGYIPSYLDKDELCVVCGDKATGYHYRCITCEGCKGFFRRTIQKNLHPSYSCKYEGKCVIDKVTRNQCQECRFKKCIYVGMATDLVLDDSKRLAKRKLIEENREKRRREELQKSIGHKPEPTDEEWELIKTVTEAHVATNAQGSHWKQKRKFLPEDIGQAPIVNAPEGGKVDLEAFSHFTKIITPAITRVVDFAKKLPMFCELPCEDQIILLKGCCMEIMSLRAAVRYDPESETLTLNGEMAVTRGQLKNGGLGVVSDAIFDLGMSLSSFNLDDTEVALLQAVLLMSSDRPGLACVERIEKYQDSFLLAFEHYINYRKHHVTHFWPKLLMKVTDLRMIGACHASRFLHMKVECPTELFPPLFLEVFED
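Assay buffer: 20 mM Tris-HCl, 100 mM NaCl, 10% glycerol, 1 mM EDTA, 0.01% NP-40, 1 mM DTT, 1 uM T3, 5% DMSO; TRb LBD 0.6 uM, Texas Red SRC2 20 nM; FP after 5 hr.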
TexasRed fluor – Total Fluorescence Counterscreen for Inhibitors of the Interaction of Thyroid Hormone Receptor and Steroid Receptor Coregulator 2; AID 1479, 2009; Potency, µM (top dose mostly 106 µM); TRb/SRC2 Texas Red total fluorescence interference; 0.29% of 280,000 active; active = well fitted curve in either direction with a large enough effect; inconclusive = small, poorly fitted or top-dose-only effect
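Human TRβ ligand-binding domain (0.6 uM) and Texas Red SRC2 peptide (20 nM) in Tris buffer with 1 uM T3 and 5% DMSO were incubated with pinned compound for 5 hr at ambient temperature. Total fluorescence was computed as S + 2P (555/632 nm).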
Tau fibril ThT – qHTS for Inhibitors of Tau Fibril Formation, Thioflavin T Binding; Potency, µM (top dose mostly 57.4 µM), usual class: inhibitors; 2.1% of 270,000 active; Microtubule-associated protein tau (Homo sapiens), P10636; recombinant tau K18 P301L (four-repeat tau fragment), heparin-induced fibrillization, ThT fluorescence; AID 1460, 2008; note: nearly all actives have a fitted effect of over 55% in size
Target sequence (P10636 561-689 P618L limits assumed): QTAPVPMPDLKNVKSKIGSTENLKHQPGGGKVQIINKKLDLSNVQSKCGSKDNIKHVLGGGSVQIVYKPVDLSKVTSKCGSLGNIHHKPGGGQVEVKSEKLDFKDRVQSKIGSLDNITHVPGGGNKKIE
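Tau K18 P301L fragment (15 uM unlabeled plus 0.24 uM Alexa 594-labeled) in 100 mM sodium acetate pH 7 with compound, fibrillization induced by 20 uM heparin for 6 hr at 37 C. Thioflavin T (30 uM) added, fluorescence read after 1 hr (ex 450, em 510 nm).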
Tau fibril FP – qHTS for Inhibitors of Tau Fibril Formation, Fluorescence Polarization; 0.39% of 280,000 active; AID 1468, 2008; K18 P301L tau heparin fibrillization, Alexa594 FP, 6 h; Potency, µM (top dose mostly 57.7 µM), hits mostly inhibitors; note: nearly all actives have a fitted effect of over 55% in size
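FP of Alexa 594-tau after heparin (20 uM) induction. Substrate: human K18 P301L, 15 uM unlabeled, 0.24 uM labeled. Buffer 100 mM sodium acetate pH 7. 6 hr, 37 C.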
Large screens that a line does not name were inactive; ! = not active in a repeat; [ ] = dose if it differs, or a comment. Unless noted, calls come from the whole dose curve; as a rule, active = well fitted curve in the direction sought with a large enough effect; inconclusive = small, poorly fitted or top-dose-only effect, or another doubt; inactive = no such curve, though single readings can be large; an effect the other way counts as inactive or inconclusive.

C=CCC1C=CC(Oc2ccc(OC)cc2)C(COC(=O)c2ccc(Br)cc2)O1 (stereo unspecified)	none
Fc1cccc2sc(Nc3nc4cc5c(cc4s3)OCO5)nc12	Tau fluor counter 7.94µM[quencher], Tau fibril ThT 7.94µM
CC1Cc2cc(S(=O)(=O)NCCc3ccc(Cl)cc3)ccc2N1C(=O)C1CCC1 (stereo unspecified)	none
COC(=O)c1cc2oc3ccccc3c2n1Cc1nc(-c2ccccc2C)oc1C	TexasRed fluor 20µM[quencher]
CCOc1ccc2nc(/N=C/c3c(C)[nH]n(-c4ccccc4)c3=O)sc2c1	Tau fluor counter inconclusive, Tau fibril ThT 14µM, Tau fibril FP inconclusive
CCOC(=O)c1ccc(N2N=C(C)/C(=C/C=C/c3ccco3)C2=O)cc1	Tau fluor counter inconclusive, Tau fibril ThT 3.16µM, Tau fibril FP inconclusive
O=C(/C=C/c1ccco1)NC(=S)Nc1ccccn1	Tau fibril ThT inconclusive
Cc1cccc2cc3c(N)c(C(=O)N4CCc5ccccc54)sc3nc12	Tau fluor counter inconclusive, Tau fibril ThT 4.47µM, Tau fibril FP inconclusive
CCc1ccc2oc(C(=O)Nc3cc(Cl)ccc3OC)cc(=O)c2c1	none
CCO[Si](CCC#N)(OCC)OCC	none (no result: Tau fluor counter, Tau fibril ThT, Tau fibril FP)
CC(C)N1CCN(Cc2ccc(Sc3nncn3C)o2)CC1CCO (stereo unspecified)	none
CC(C)Nc1ccc(Nc2ccnc3cc4ccccc4cc23)cc1	Tau fluor counter 17.8µM[quencher], Tau fibril ThT 5.01µM
Oc1ccc(/C=N/n2cc(-c3ccccc3)[nH]c2=S)cc1	Tau fluor counter inconclusive, Tau fibril ThT 10µM
Cc1ccc(/C=N/NC(=O)CCn2nc(C)cc2C)c(C)c1	none
CC1=NN(c2ccccc2)C(=O)/C1=C/N(C)C	none
COc1cc(O)c(C(=O)/C=C/c2ccc(O)c(OC)c2)c(OC)c1	Tau fibril ThT 1.8µM
COc1ccc2c(c1)c1c(c(=O)n(-c3cccc(C)c3)c(=O)n1Cc1cccc(Cl)c1)n2C	none
COC(=O)c1ccc2c(c1)C(C)(C)C(/C=C/c1ccccc1O)=[N+]2C	Tau fluor counter 25.1µM[fluorescent], TRb-SRC2 inh 20µM, TexasRed fluor 20µM[fluorescent], Tau fibril ThT 10µM, Tau fibril FP inconclusive
COc1ccc(C2NC3=C(CCCC3)C(C#N)(C#N)C2(C#N)C#N)cc1 (stereo unspecified)	Tau fluor counter inconclusive, TRb-SRC2 inh inconclusive, Tau fibril ThT 25µM, Tau fibril FP inconclusive
CCOC(=O)c1ccccc1NC(=O)c1cc2c(=O)oc3ccc(C)cc3c2s1	none
CC(C)(C)c1cc(C(C)(C)C)c(O)c(C(C)(C)C)c1	none (no result: Tau fluor counter, Tau fibril ThT, Tau fibril FP)
Cc1cc(=O)n2[nH]c(N)c(N=Nc3ccccc3)c2n1	Tau fibril ThT inconclusive
CCOc1cc(CNS(=O)(=O)c2ccc3c(c2)CC(=O)N3C)cc(OCC)c1OCC	TexasRed fluor 18µM[quencher]
c1ccc2cc3c(ccc4ccccc43)cc2c1	none (no result: Tau fluor counter, Tau fibril ThT, Tau fibril FP)
Fc1ccc(F)c(C2=NNC(=Nc3ccccc3F)SC2)c1	none
O=C(CSc1nnc(Cc2csc(Nc3cccc(Cl)c3)n2)o1)N1CCc2ccccc21	Tau fluor counter 7.1µM[quencher], Tau fibril ThT inconclusive
O=C(/C=C/NNC(=O)c1ccc(Cl)cc1)c1ccccc1	Tau fibril ThT 22.4µM
COc1ccc(-c2nc(N/N=C(\C)c3ccc(O)cc3)c3ccccc3n2)cc1	Tau fluor counter 20µM[quencher], Tau fibril ThT inconclusive
Cc1c(Cc2ccccc2)sc(/N=C/c2c(O)ccc3ccccc23)c1C(N)=O	Tau fluor counter 32µM[quencher], Tau fibril ThT 28µM, Tau fibril FP inconclusive
CCn1c(CSc2ncn[nH]2)nc2cc(C(=O)O)ccc21	TRb-SRC2 inh inconclusive, TexasRed fluor inconclusive
O=C1Nc2ccccc2C1(O)C/C(=N/O)c1ccccc1 (stereo unspecified)	none
CN(C)S(=O)(=O)c1cc(NC(=O)CSc2ncc(C(F)(F)F)cc2Cl)ccc1Cl	Tau fluor counter inconclusive, Tau fibril FP 28µM
CCCC(=O)C1=C(c2ccccc2)C(C#N)(C#N)C(C#N)=C1N	Tau fluor counter inconclusive, TRb-SRC2 inh inconclusive, Tau fibril ThT 28µM, Tau fibril FP inconclusive
S=C(N=Nc1ccccc1)NNc1ccccc1	Tau fluor counter 20µM[quencher], Tau fibril ThT 25µM, Tau fibril FP inconclusive
O=[N+]([O-])c1cccc(NC(=S)NCCc2ccccc2)c1	TexasRed fluor 316µM[quencher]
CCOC(=O)c1ccccc1NC(=O)Cn1ncc2c([nH]c3ccccc32)c1=O	none
Oc1cccc(/C=N/c2c(-c3ccco3)nc3ccccn23)c1	Tau fluor counter inconclusive, Tau fibril ThT inconclusive, Tau fibril FP inconclusive
COC(=O)c1c(-c2cccs2)csc1NC(=O)c1ccc(Cl)cc1	Tau fibril ThT 12.6µM, Tau fibril FP inconclusive
COc1ccccc1N1CCN(Cc2nc(-c3cc(OC)c(OC)c(OC)c3)no2)CC1	none
COc1cc(NS(=O)(=O)c2ccc([N+](=O)[O-])cc2)c2ncccc2c1	none (no result: Tau fluor counter, Tau fibril ThT, Tau fibril FP)
N#Cc1c(N)nc2c(c1-c1ccc(Br)s1)CCCC2	none
CCOC(=O)C1=CN(c2cccc(F)c2)C=C(C(=O)OCC)C1c1cc(OC)c(O)c([N+](=O)[O-])c1	Tau fluor counter inconclusive, Tau fibril ThT 13µM
CCCc1cc2c(OC(=O)CC)c(-c3ccc(C(=O)OCC)o3)c(=O)oc2cc1OC	Tau fibril ThT 25.1µM
CC(=O)OCC1=C(C(=O)O)N2C(=O)[C@@H](NC(=O)Cc3cccs3)[C@H]2SC1	Tau fibril ThT inconclusive, Tau fibril FP inconclusive
Cc1[nH]n(C(N)=S)c(=O)c1N=Nc1ccc2ccccc2c1	Tau fluor counter inconclusive, Tau fibril ThT 2.82µM
Oc1cccc2ccc[n+](CC(O)Cn3c4ccccc4c4ccccc43)c12 (stereo unspecified)	Tau fluor counter inconclusive, TexasRed fluor 0.89µM[quencher], Tau fibril ThT inconclusive
COc1ccc(NC(=O)C(=O)NCC(c2cccnc2)N2CCc3ccccc3C2)cc1 (stereo unspecified)	Tau fluor counter inconclusive, Tau fibril ThT 14.1µM, Tau fibril FP inconclusive
O=C(/C=C/c1ccc(O)c(O)c1)c1ccccc1O	Tau fluor counter inconclusive, Tau fibril ThT 13µM, Tau fibril FP inconclusive
OC(COc1ccccc1)Cn1c2ccccc2c2ccccc21 (stereo unspecified)	Tau fluor counter inconclusive, Tau fibril FP inconclusive
CCc1nnc(NS(=O)(=O)c2ccc(Nc3ccc([N+](=O)[O-])c4nonc34)cc2)s1	Tau fibril ThT 14µM
CCc1cc(C(=O)O)c(NC(=O)/C=C/c2ccc(OC)c(OC)c2)s1	Tau fibril ThT inconclusive
CCOC(=O)CC1=NN(c2ccccc2)C(=O)/C1=C\c1ccc(N(C)C)cc1	Tau fluor counter inconclusive, Tau fibril ThT 25.1µM
CCOC(=O)/C(N=Nc1c(Br)cc(Br)cc1Br)=C(\C)O	Tau fibril ThT inconclusive
CC(C)(C)c1cc(=O)n(-c2ccccc2)[nH]1	Tau fibril ThT 39.8µM, Tau fibril FP inconclusive
